Results from PubChem BioAssay (Tox21).
Inconclusive results are not listed. Where a call stands in place of a potency, no number is given. Activity calls are given as the source filed them. The call rests on the fitted dose curve; in most records, active means well fitted cell-killing curve with a large enough effect in the repeat runs; inconclusive means weak or mixed curves, or effect the other way; inactive means flat fitted curve, though single readings scatter.

Assay: qHTS assay to identify small molecule antagonists of the estrogen receptor alpha (ER-alpha) signaling pathway using the BG1 cell line in the presence of 0.1 nM 17-beta-estradiol - cell viability counter screen (AID 1259241); further: nearly all actives have a fitted effect of over 40% in size
Conditions: VM7Luc4E2 (BG1) viability, CellTiter-Fluor protease, 22 h, 0.1 nM estradiol agonist added; series mostly up to 92.4 µM
How it was run: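 Live-cell protease activity (CellTiter-Fluor fluorescence, 30 min) was read in the same wells after VM7Luc4E2 cells had been exposed to compounds with 0.1 nM 17beta-estradiol for 22 hr at 37C.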

SMILES | Potency
Cc1noc(NS(=O)(=O)c2ccc(N)cc2)c1C | inactive
CC(C)(Oc1ccc(C2CC2(Cl)Cl)cc1)C(=O)O (configuration not stated) | inactive
CCCC(CCC)C(=O)O | inactive
OC(Cn1cncn1)(Cn1cncn1)c1ccc(F)cc1F | inactive
CCCCC1C(=O)N(c2ccccc2)N(c2ccccc2)C1=O | inactive
O=c1cc[nH]c(=S)[nH]1 | inactive
CC(C)[C@@H]1CC[C@@H](C)C[C@H]1O | inactive
Cc1cc(=O)n(-c2ccccc2)n1C | inactive
NC(=O)c1ccccc1O | inactive
NNC(=O)c1ccncc1 | inactive
CCCNC(=O)NS(=O)(=O)c1ccc(Cl)cc1 | inactive
NC(N)=O | inactive
CCCC(O)C(CC)CO (configuration not stated) | inactive
CCCCC(CC)COC(=O)/C=C/c1ccc(OC)cc1 (configuration not stated) | inactive
NS(=O)(=O)c1cc(C(=O)O)c(NCc2ccco2)cc1Cl | inactive
Nc1ccc(C(=O)O)cc1 | inactive
O=C(O)CCCCC(=O)O | inactive
CCCN(CCC)S(=O)(=O)c1ccc(C(=O)O)cc1 | inactive

SMILES | Potency
NC(N)=NC(=O)c1nc(Cl)c(N)nc1N | inactive
Cc1ccc(O)cc1 | inactive
NC(=O)c1cnccn1 | inactive
C1N2CN3CN1CN(C2)C3 | inactive
C[C@]12C=CC(=O)C=C1CC[C@@H]1[C@@H]2[C@@H](O)C[C@@]2(C)[C@H]1CC[C@]2(O)C(=O)CO | inactive
Nc1ccn([C@H]2CC[C@@H](CO)O2)c(=O)n1 | inactive
CC1(C)[C@@H]2CC[C@@]1(C)C(=O)C2 | inactive
O=C(c1ccccc1)c1ccccc1 | inactive
Nc1ccc(O)c(C(=O)O)c1 | inactive
COc1ccc2[nH]cc(CCNC(C)=O)c2c1 | inactive
Cc1ccc(S(=O)(=O)NC(=O)NN2CCCCCC2)cc1 | inactive
Cc1ccc(C)c(OCCCC(C)(C)C(=O)O)c1 | inactive
Nc1ccc(S(=O)(=O)c2ccc(N)cc2)cc1 | inactive
Oc1ccc(/C=C/c2cc(O)cc(O)c2)cc1 | inactive
CC(=O)Nc1nnc(S(N)(=O)=O)s1 | inactive
CC(=O)NS(=O)(=O)c1ccc(N)cc1 | inactive
Cn1cc[nH]c1=S | inactive
O=c1ccc2ccccc2o1 | inactive

Assay: qHTS assay to identify small molecule antagonists of the androgen receptor (AR) signaling pathway using the MDA cell line in the presence of 0.5 nM R1881 - cell viability counter screen (AID 1259242); further: nearly all actives have a fitted effect of over 45% in size
Conditions: MDA-kb2 viability, CellTiter-Fluor protease fluorescence, 16 h; series mostly up to 92.4 µM
How it was run: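 Live-cell protease fluorescence, CellTiter-Fluor, 30 min at 37C. Cells: MDA-kb2, 3,000/well, preincubated 5 hr. Compounds plus 0.5 nM R1881 final, 16 hr, 37C, 0% CO2.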

SMILES | Potency
Cc1noc(NS(=O)(=O)c2ccc(N)cc2)c1C | inactive
CC(C)(Oc1ccc(C2CC2(Cl)Cl)cc1)C(=O)O (configuration not stated) | inactive
CCCC(CCC)C(=O)O | inactive
OC(Cn1cncn1)(Cn1cncn1)c1ccc(F)cc1F | inactive
CCCCC1C(=O)N(c2ccccc2)N(c2ccccc2)C1=O | inactive
O=c1cc[nH]c(=S)[nH]1 | inactive
CC(C)[C@@H]1CC[C@@H](C)C[C@H]1O | inactive
Cc1cc(=O)n(-c2ccccc2)n1C | inactive
NC(=O)c1ccccc1O | inactive
NNC(=O)c1ccncc1 | inactive
CCCNC(=O)NS(=O)(=O)c1ccc(Cl)cc1 | inactive
NC(N)=O | inactive
CCCC(O)C(CC)CO (configuration not stated) | inactive
CCCCC(CC)COC(=O)/C=C/c1ccc(OC)cc1 (configuration not stated) | inactive
NS(=O)(=O)c1cc(C(=O)O)c(NCc2ccco2)cc1Cl | inactive
Nc1ccc(C(=O)O)cc1 | inactive
O=C(O)CCCCC(=O)O | inactive
CCCN(CCC)S(=O)(=O)c1ccc(C(=O)O)cc1 | inactive

SMILES | Potency
NC(N)=NC(=O)c1nc(Cl)c(N)nc1N | inactive
Cc1ccc(O)cc1 | inactive
NC(=O)c1cnccn1 | inactive
C1N2CN3CN1CN(C2)C3 | inactive
C[C@]12C=CC(=O)C=C1CC[C@@H]1[C@@H]2[C@@H](O)C[C@@]2(C)[C@H]1CC[C@]2(O)C(=O)CO | inactive
Nc1ccn([C@H]2CC[C@@H](CO)O2)c(=O)n1 | inactive
CC1(C)[C@@H]2CC[C@@]1(C)C(=O)C2 | inactive
O=C(c1ccccc1)c1ccccc1 | inactive
Nc1ccc(O)c(C(=O)O)c1 | inactive
COc1ccc2[nH]cc(CCNC(C)=O)c2c1 | inactive
Cc1ccc(S(=O)(=O)NC(=O)NN2CCCCCC2)cc1 | inactive
Cc1ccc(C)c(OCCCC(C)(C)C(=O)O)c1 | inactive
Nc1ccc(S(=O)(=O)c2ccc(N)cc2)cc1 | inactive
Oc1ccc(/C=C/c2cc(O)cc(O)c2)cc1 | inactive
CC(=O)Nc1nnc(S(N)(=O)=O)s1 | inactive
CC(=O)NS(=O)(=O)c1ccc(N)cc1 | inactive
Cn1cc[nH]c1=S | inactive
O=c1ccc2ccccc2o1 | inactive
